Data: the supplement of paper PMC10681739

biological target: RUNX1 (UniProt Q01196); assay: RUNX1 binding intensity (PBM fluorescence), RUNX1 alone (arbitrary fluorescence units); higher = stronger binding; conditions: RUNX1 concentration 2 nM; ETS1 concentration 0 nM
Procedure: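 Cooperative gcPBM on 36-bp genomic probes with neighbouring ETS1 and RUNX1 sites. Recombinant human RUNX1 (2 nM) was incubated alone or with ETS1 (25 nM) and detected with anti-RUNX1 antibody plus Alexa488 secondary. Values are medians over 4 replicate spots; the RUNX1+ETS1 data were normalised to the RUNX1-only data. The probes sit in constant array flanks that are not printed.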
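Also: Full-length recombinant human RUNX1 bound to double-stranded 36-bp genomic probes on a high-density microarray, scored as Alexa488 fluorescence per spot via anti-RUNX1 antibody, median of four replicate spots.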

Sequence of RUNX1 (Q01196 whole entry): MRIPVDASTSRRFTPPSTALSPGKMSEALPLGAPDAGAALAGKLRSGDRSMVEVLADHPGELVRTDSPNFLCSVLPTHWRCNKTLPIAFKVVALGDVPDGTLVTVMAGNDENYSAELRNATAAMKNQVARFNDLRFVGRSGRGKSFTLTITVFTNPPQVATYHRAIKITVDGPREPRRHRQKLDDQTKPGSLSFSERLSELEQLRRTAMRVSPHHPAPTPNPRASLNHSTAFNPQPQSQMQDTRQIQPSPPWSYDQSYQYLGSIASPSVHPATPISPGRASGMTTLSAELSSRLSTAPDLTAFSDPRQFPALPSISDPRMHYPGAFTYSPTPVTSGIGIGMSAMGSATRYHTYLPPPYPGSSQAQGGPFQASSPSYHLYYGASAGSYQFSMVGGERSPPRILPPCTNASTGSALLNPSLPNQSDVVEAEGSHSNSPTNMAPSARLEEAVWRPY

Sequence | RUNX1 binding intensity
GGCACTTCCGGTCCTGACCTGAAGCGGTAACCGTCA | 719
AGCGGCCGAAGGAAGTGACGTTTGCGGCAGTAAGGC | 1130
GAGGACGCGGAAGTCCTTCTTGCGGGGCGGAGCTAG | 664
TCTTGAGGGTCAGGATGTGGTGAGGCCAGAGAAGGC | 808
TGAGCTCAGGCCGGAAGCGGTGGATGATGGCACACA | 716
GATACAGTGCTCAGGAAACCACATGAAACCAGAGTA | 924
TCTCTTCCTGTGATGGAAATACATTGAGGTTTGCGA | 787
CGGGGTTTCCTGGTGGCTGCGAGCGGTGGGGACGGC | 728
GCCGGGCACCCCGGAAGACCGCTGGGAACCGGCTTT | 656
AGGGCATTTCCTTTGGGGCTGGTGGTCACGGACAAC | 723
GGGGGAGCAAGCGCCTTCCGCGGTCGCTGGGGGGAG | 939
GCCGGCGGCCGGAAGTCTATCCCGCAGAAGCGCAGC | 736
AAAACAACTCCAGGATGTGGTTTTACTCAGAATGTA | 928
GCCCCCATGCTTCCTGTTGTGGGAGATGAAGTGTGG | 878
TATTCTTCCTGTACTTAAGCTTGCTGGTGTGGTTTC | 868
GTGCTGAGCAGCTTCCCGTCTGCGGTGAAGACAGCC | 1150
CGGCGCGGCGGACGTTGCTGCGGTAGGACGTGCCCG | 838
GCTCATTTATGCATCCTGTGGTCTGTGTGTGTTTCG | 984
TCTAAATCACTTCCTGTTACAGAAACCACAGGCCTG | 1220
GGCTTCCGCCGCCACCACTGCCCCTCAACCGCCACG | 1110

Sequence | RUNX1 binding intensity
CCCATTTCCGAGAGTGGCAGGGCTGGGCGCGGTGGG | 978
ATAAACAGGAAGCTGAGTATGTGACCACAGACATTC | 840
GACAATGAGCGCACAGGATGTGGTTTGGCGGCAGGG | 854
CCGCTGACATCCGCTTGGCCTGCGGCTTCTTTCTGT | 1080
CAACCTGCTATAAGGAAGTTAAACCGCAGCTCACCG | 3670
GCCATCCGCAGGACTCCGCGTTCTCGCGGTAAGTGG | 736
AAATCACGTACCCGGAAACCACATGCACAGAAGTGG | 980
TTTACTGAGAGGAAGTGGTTCTTGTGGGTGAAGGTC | 898
CTGAAGAGGAAATGTATTCCTCATGTTGTGGTTGGC | 860
GAAGCGGAAGTCGCTGAGGGGTGGTGAAGCGGTTGG | 710
GCCCACCCGCTTCCGGTTGTGGGCCCCGCCCGCCGA | 801
CGAACGCCGGACGTTCTGGGCACGTGACCGCCACCC | 863
GGGGCAGCTTCCGGCAGGAGAGCCCGCATTCACGGC | 1370
CCTGCCTGAGGCAGGAAGCCGCAGCTGAGGGACGGC | 761
GCACCACCGGAAGTAGGGCTCAACCACCGCTCATTT | 1000
TGCGCCGCTTCCGCTGCCCGAGGAAGAGCCGCAGTC | 802
CGCCTCATTTCCTGTGCAACTGCGGTAAAAATAGGA | 1630
TCCCACATCCTGTGCTCGTGCAGTGGTTAGGCTCAA | 793
GTCTTAGGTCGGAAGTCTGTGGTCCCTGTTCACATG | 835
GCAGTGCAGGAAGTGCTTTGTGTGGTACAATCCCAA | 759
